Common to all, as to test: DAPPL (digital affinity profiling via proximity ligation, sequencing); 10 mM Tris-HCl pH 7.5, 50 mM NaCl, 1 mM DTT, 4% glycerol, room temperature, 30 min; GST-TFs on glutathione beads, 16-mer random dsDNA library, 0.1% formaldehyde crosslink after washing; high values mean tight binding
The target of one experiment is T1, FEV (Homo sapiens, UniProt Q99581 1-238).
T1 sequence: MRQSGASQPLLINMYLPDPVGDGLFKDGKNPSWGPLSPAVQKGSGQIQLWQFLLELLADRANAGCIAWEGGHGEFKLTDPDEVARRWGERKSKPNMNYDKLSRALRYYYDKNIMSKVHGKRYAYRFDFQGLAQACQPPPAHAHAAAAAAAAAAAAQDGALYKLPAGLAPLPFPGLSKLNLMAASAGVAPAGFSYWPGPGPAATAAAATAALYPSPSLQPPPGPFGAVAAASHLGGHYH
The following applies: protein: recombinant; tags: N-terminal GST; dsDNA, one strand shown. A digest of the protocol:
(§1)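 After expression in yeast as GST fusions, human transcription factors were bound to glutathione beads, DNA-barcoded and mixed with a tag-only sample. The pools were incubated with 200 nmole of a 16-mer random double-stranded DNA library in Tris/NaCl/DTT/glycerol buffer (30 min, room temperature), washed and crosslinked with 0.1% formaldehyde. Proximity ligation with BsaI/T4 ligase ran for 1 h at 37 °C, before PCR amplification and sequencing on an Illumina NextSeq500. Binding signal is a hexamer's read frequency for a factor divided by its frequency for the tag-only sample.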

For another experiment, the target named is ETV5 (Homo sapiens, UniProt P41161 1-510). To be noted: protein: recombinant; tags: N-terminal GST; dsDNA, one strand shown. An outline of the steps:
as §1

The target of the next experiment is HSF1 (Homo sapiens, UniProt Q00613 1-529). The following applies: protein: recombinant; tags: N-terminal GST; chain copies: 3; dsDNA, one strand shown. An outline of the steps: as §1
HSF1, sequence (Q00613 whole entry): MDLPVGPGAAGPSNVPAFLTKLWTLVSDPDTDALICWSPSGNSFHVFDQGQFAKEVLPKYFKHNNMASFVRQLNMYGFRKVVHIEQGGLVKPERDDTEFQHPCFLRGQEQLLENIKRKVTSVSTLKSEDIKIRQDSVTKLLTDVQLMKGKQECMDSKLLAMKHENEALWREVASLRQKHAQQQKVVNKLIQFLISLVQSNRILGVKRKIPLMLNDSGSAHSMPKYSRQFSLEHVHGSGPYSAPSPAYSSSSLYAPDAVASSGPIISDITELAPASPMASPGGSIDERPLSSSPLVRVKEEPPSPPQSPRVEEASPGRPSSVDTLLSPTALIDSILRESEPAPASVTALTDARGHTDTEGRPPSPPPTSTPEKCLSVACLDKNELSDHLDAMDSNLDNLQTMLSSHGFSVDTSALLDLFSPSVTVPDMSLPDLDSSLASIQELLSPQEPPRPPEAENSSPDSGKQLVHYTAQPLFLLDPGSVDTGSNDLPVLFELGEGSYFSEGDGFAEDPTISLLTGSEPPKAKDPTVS
For the next experiment, the target named is T2, SPIC (Homo sapiens, UniProt Q8N5J4 1-248).
T2 sequence: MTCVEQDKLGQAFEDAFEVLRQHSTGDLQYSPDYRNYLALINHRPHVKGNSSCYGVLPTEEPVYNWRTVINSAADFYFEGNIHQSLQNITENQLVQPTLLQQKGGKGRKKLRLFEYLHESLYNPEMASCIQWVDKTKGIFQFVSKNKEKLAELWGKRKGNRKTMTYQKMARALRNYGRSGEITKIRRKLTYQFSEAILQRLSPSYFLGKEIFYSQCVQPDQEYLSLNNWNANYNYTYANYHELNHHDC
To be noted: protein: recombinant; tags: N-terminal GST; dsDNA, one strand shown. An outline of the steps:
as §1

The target of a further experiment is ELF4 (Homo sapiens, UniProt Q99607 1-663). The following applies: protein: recombinant; tags: N-terminal GST; dsDNA, one strand shown. An outline of the steps:
as §1

The target of another experiment is T3, ELK4 (Homo sapiens, UniProt P28324-2 1-405).
T3 sequence: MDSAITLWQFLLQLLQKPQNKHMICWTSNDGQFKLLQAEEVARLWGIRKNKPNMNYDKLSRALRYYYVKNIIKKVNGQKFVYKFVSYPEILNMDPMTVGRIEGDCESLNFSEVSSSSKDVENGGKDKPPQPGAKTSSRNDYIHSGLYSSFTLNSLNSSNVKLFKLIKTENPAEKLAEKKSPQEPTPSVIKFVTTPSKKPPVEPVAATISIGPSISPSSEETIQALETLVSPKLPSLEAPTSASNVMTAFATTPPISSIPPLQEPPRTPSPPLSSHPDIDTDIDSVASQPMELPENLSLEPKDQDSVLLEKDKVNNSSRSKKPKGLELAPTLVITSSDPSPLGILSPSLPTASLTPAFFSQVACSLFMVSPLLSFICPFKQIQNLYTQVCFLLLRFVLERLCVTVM
The following applies: protein: recombinant; tags: N-terminal GST; dsDNA, one strand shown. A digest of the protocol: as §1

The next experiment addresses T4, ETV2 (Homo sapiens, UniProt O00321 1-342).
T4 sequence: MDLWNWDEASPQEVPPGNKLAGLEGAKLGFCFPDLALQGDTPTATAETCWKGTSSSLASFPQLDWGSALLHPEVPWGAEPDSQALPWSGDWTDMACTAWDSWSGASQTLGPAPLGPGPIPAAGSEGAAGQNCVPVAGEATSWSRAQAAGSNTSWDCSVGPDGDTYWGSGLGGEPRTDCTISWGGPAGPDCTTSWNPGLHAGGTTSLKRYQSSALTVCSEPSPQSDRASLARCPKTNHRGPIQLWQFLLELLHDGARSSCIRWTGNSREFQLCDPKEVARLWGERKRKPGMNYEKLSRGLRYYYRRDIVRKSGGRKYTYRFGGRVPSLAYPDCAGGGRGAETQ
The following applies: protein: recombinant; tags: N-terminal GST; dsDNA, one strand shown. An outline of the steps:
as §1

The next experiment has as its target T5, ELF3 (Homo sapiens, UniProt P78545 1-371).
T5 sequence: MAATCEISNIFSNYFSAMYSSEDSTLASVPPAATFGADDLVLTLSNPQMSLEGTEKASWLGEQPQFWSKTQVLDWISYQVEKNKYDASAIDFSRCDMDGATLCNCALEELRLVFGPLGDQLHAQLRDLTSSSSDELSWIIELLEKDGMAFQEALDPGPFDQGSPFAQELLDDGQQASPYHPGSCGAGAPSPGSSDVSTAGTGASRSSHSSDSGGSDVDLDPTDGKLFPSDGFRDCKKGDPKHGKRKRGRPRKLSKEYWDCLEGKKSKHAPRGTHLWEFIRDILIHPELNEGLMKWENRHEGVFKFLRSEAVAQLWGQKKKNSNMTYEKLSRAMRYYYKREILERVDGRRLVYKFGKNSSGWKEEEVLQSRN
The following applies: protein: recombinant; tags: N-terminal GST; dsDNA, one strand shown. An outline of the steps:
as §1

For another experiment, the target named is CRX (Homo sapiens, UniProt O43186 1-299). To be noted: protein: recombinant; tags: N-terminal GST; dsDNA, one strand shown. An outline of the steps:
as §1

A further experiment concerns the target ETV1 (Homo sapiens, UniProt P50549 1-477). To be noted: protein: recombinant; tags: N-terminal GST; dsDNA, one strand shown. An outline of the steps:
as §1

A further experiment concerns the target T6, ERF (Homo sapiens, UniProt P50548 1-548).
T6 sequence: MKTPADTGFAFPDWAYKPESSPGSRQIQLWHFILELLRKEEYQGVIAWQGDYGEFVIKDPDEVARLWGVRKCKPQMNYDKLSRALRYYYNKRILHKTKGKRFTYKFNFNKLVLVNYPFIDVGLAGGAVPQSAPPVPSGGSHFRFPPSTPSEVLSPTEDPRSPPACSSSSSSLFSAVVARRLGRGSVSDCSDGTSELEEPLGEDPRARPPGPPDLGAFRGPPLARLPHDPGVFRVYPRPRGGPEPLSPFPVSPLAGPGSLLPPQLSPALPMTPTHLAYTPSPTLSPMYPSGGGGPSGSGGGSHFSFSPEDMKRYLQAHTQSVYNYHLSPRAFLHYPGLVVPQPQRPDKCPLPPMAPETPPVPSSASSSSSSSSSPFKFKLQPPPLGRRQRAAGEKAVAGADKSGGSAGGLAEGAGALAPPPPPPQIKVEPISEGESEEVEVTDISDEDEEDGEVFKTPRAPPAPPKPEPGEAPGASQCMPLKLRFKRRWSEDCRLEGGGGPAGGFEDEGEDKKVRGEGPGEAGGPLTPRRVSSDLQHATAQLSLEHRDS
The following applies: protein: recombinant; tags: N-terminal GST; dsDNA, one strand shown. An outline of the steps: as §1

In the next experiment the target is T7, ETV3L (Homo sapiens, UniProt Q6ZN32 1-361).
T7 sequence: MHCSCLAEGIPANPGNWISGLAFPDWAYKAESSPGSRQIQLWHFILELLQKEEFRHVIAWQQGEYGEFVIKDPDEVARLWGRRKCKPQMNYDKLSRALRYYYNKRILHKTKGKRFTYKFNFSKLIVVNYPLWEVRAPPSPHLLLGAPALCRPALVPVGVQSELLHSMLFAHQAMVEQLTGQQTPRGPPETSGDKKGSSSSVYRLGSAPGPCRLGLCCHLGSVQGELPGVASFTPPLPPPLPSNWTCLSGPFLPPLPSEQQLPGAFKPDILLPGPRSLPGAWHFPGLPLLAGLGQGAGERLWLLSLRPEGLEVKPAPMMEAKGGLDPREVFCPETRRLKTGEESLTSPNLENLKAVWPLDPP
To be noted: protein: recombinant; tags: N-terminal GST; dsDNA, one strand shown. An outline of the steps: as §1

A further experiment concerns the target T8, ETS2 (Homo sapiens, UniProt P15036 1-469).
T8 sequence: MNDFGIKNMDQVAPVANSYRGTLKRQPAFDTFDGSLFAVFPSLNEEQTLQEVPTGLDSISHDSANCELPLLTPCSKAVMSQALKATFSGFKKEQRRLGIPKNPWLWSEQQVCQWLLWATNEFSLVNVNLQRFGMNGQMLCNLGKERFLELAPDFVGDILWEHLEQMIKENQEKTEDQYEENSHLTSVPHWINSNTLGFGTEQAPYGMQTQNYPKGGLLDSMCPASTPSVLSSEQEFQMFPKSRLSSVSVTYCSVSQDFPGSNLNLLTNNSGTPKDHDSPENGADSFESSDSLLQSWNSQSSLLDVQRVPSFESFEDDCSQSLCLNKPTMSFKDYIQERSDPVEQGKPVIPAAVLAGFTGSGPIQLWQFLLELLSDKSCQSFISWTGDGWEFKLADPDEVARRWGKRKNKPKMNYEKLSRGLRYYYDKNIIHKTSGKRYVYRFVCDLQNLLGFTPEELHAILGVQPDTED
The following applies: protein: recombinant; tags: N-terminal GST; dsDNA, one strand shown. A digest of the protocol:
as §1

The target in a further experiment is T9, SPDEF (Homo sapiens, UniProt O95238 1-335).
T9 sequence: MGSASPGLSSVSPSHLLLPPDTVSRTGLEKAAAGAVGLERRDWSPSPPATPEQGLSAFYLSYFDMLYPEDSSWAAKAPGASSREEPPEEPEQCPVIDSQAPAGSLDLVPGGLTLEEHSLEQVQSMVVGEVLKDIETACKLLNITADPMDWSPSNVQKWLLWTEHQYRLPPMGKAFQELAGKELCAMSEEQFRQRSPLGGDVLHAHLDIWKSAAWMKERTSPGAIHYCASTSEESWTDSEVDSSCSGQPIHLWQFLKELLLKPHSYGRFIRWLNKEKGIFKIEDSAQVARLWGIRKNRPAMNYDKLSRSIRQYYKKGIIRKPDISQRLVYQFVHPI
The following applies: protein: recombinant; tags: N-terminal GST; dsDNA, one strand shown. A digest of the protocol: as §1

The next experiment addresses T10, ETV7 (Homo sapiens, UniProt Q9Y603 1-341).
T10 sequence: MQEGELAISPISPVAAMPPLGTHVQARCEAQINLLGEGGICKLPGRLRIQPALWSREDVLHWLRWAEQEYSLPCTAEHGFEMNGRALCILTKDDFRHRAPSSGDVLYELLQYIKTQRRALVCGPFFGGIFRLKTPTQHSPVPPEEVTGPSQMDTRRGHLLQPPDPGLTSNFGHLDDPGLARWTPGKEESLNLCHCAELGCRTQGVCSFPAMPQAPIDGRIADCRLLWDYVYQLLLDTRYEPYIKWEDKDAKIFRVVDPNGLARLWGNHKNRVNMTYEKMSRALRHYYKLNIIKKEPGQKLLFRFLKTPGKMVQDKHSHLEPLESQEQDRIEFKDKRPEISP
To be noted: protein: recombinant; tags: N-terminal GST; dsDNA, one strand shown. A digest of the protocol: as §1

Another experiment deals with T11, ELF5 (Homo sapiens, UniProt Q9UKW6-2 1-255).
T11 sequence: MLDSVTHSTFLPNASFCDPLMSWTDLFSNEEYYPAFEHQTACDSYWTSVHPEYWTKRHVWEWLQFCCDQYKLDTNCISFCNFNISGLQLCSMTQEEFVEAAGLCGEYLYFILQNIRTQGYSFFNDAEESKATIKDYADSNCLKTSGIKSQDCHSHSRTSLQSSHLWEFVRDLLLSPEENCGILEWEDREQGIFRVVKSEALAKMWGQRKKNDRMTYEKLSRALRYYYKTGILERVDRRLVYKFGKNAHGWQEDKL
The following applies: protein: recombinant; tags: N-terminal GST; dsDNA, one strand shown. A digest of the protocol:
as §1

Another experiment deals with T12, ETV3 (Homo sapiens, UniProt P41162-2 1-143).
T12 sequence: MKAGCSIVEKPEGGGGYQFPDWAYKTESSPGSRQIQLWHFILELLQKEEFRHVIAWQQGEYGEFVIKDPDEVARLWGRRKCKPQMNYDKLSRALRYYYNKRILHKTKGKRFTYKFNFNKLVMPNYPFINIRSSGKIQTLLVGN
The following applies: protein: recombinant; tags: N-terminal GST; dsDNA, one strand shown. A digest of the protocol:
as §1

For another experiment, the target named is ETV6 (Homo sapiens, UniProt P41212 1-452). To be noted: protein: recombinant; tags: N-terminal GST; dsDNA, one strand shown. A digest of the protocol:
as §1

ELF4, sequence (Q99607 whole entry): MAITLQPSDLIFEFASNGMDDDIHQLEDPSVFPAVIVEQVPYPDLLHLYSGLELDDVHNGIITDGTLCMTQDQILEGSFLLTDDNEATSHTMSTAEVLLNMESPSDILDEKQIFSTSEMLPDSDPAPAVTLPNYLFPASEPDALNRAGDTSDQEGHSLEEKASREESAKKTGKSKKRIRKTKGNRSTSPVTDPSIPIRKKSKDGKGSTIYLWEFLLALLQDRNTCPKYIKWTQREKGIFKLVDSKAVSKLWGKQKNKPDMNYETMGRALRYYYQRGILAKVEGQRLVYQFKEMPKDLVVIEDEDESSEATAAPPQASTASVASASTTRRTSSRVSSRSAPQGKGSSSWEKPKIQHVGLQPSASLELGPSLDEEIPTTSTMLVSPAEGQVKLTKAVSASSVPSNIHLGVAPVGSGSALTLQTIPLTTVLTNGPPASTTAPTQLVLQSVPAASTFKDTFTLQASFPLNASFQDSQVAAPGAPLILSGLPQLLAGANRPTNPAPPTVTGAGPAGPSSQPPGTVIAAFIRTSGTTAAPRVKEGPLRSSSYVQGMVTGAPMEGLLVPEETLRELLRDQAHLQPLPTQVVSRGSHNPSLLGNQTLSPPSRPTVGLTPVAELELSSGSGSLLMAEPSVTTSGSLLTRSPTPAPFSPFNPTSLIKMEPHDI
ETV1, sequence (P50549 whole entry): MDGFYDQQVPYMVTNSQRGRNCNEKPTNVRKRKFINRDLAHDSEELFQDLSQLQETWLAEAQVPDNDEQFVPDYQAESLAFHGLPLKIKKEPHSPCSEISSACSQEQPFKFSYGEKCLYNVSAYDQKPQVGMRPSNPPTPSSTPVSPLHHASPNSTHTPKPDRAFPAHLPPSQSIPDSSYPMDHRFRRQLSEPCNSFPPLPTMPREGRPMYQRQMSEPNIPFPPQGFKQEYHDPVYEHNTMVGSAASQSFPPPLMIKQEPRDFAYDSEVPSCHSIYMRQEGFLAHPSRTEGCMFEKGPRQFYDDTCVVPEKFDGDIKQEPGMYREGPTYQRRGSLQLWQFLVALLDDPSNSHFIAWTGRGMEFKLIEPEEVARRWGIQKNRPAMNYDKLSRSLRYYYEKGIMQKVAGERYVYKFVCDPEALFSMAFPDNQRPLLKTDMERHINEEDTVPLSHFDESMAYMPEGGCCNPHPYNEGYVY
ETV5, sequence (P41161 whole entry): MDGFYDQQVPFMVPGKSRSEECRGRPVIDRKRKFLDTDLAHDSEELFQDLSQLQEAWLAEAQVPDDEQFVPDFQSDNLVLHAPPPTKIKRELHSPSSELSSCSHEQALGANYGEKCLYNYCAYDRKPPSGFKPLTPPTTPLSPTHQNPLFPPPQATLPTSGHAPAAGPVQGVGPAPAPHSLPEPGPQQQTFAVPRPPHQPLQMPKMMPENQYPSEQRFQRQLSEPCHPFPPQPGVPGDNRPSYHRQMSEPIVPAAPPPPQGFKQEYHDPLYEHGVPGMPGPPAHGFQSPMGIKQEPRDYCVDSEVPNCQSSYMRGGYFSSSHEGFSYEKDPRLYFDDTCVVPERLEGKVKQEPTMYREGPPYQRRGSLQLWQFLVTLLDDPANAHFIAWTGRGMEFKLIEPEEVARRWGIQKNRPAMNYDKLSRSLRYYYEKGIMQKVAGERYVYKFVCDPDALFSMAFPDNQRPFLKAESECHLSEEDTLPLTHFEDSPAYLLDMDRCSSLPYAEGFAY
ETV6, sequence (P41212 whole entry): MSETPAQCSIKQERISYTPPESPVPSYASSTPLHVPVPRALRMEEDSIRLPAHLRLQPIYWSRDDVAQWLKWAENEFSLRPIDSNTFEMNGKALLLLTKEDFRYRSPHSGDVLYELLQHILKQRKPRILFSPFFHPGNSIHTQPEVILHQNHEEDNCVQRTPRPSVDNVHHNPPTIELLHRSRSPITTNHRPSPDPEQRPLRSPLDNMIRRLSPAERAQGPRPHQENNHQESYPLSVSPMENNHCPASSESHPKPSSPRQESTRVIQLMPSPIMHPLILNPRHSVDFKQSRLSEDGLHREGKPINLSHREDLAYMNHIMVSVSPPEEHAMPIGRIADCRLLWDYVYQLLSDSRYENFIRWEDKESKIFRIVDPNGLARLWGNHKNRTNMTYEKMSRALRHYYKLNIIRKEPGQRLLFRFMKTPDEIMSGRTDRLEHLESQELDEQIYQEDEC
CRX, sequence (O43186 whole entry): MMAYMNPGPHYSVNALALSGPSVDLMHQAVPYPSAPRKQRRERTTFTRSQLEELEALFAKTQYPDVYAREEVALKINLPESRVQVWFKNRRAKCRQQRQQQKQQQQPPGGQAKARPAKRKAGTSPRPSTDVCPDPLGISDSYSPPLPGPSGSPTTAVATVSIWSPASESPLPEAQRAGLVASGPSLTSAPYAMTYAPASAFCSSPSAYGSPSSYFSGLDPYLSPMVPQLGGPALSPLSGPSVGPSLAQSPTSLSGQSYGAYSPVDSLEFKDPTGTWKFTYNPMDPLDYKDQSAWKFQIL

For the sequence TAACAC, the binding signal in the experiment with FEV was 1.24 fold enrichment (6-mer frequency, TF over GST control); in the experiment with ETV5 it was 1.23 fold enrichment (6-mer frequency, TF over GST control); in the experiment with HSF1, 1.2 fold enrichment (6-mer frequency, TF over GST control); with SPIC, 1.39 fold enrichment (6-mer frequency, TF over GST control); with ELF4, 1.26 fold enrichment (6-mer frequency, TF over GST control); with ELK4, 1.32 fold enrichment (6-mer frequency, TF over GST control). For the same sequence, the binding signal with ETV2 was 1.15 fold enrichment (6-mer frequency, TF over GST control); with ELF3, 1.16 fold enrichment (6-mer frequency, TF over GST control); with CRX, 1.56 fold enrichment (6-mer frequency, TF over GST control); with ETV1 it was 1.19 fold enrichment (6-mer frequency, TF over GST control); with ERF, 1.22 fold enrichment (6-mer frequency, TF over GST control); with ETV3L, 1.24 fold enrichment (6-mer frequency, TF over GST control). Besides, the binding signal in the experiment with ETS2 is 1.29 fold enrichment (6-mer frequency, TF over GST control); with SPDEF it was 1.28 fold enrichment (6-mer frequency, TF over GST control); in the experiment with ETV7 it was 1.21 fold enrichment (6-mer frequency, TF over GST control); in the experiment with ELF5, 1.2 fold enrichment (6-mer frequency, TF over GST control); with ETV3 it was 1.22 fold enrichment (6-mer frequency, TF over GST control); with ETV6, 1.19 fold enrichment (6-mer frequency, TF over GST control).

(Values after publication PMC7862700, “An all-to-all approach to the identification of sequence-specific readers for epigenetic DNA modifications on cytosine”.)
